Compound activity (PubChem BioAssay)
A selection: hits, their analogues and other compounds. The true share with any hit is near 2.4%.
CHT block: inhibits the human high affinity choline transporter; Q9GZV3; CHT-expressing cells, membrane potential dye, choline response; hits give low values; B-score at 10 µM; hit rate 0.86% among 310,000;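 active means B-score over 3 SD under the library average, and starting fluorescence ratio not unusually high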;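 further: choline stimulus applied at its EC90 after an EC20 pre-addition; B-score computed on integrated fluorescence ratio after choline addition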
Target sequence (Q9GZV3 whole entry, looked up): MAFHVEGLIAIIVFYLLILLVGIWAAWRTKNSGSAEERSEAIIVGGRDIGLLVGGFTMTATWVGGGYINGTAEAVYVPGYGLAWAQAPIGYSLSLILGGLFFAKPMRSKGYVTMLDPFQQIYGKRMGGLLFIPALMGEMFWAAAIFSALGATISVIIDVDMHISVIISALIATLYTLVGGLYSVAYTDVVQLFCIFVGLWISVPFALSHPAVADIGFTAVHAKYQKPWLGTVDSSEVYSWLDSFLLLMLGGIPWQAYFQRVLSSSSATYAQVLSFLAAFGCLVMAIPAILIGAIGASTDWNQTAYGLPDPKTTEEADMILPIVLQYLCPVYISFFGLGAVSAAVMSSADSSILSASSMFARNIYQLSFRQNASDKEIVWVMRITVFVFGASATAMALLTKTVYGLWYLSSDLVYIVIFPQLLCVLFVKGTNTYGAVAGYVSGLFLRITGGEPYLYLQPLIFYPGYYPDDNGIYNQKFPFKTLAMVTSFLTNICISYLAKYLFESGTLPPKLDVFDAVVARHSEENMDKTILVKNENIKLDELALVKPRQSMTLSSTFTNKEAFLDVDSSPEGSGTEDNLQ
CHT allo act: human CHT allosteric activation; Q9GZV3; CHT-expressing cells, membrane potential dye, choline EC20; hits give high values; LV-AA mutant CHT in HEK293 cells; B-score at 10 µM; hit rate 0.49% among 310,000;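 active means initial fluorescence not abnormally high and integrated response B-score, plate-corrected, over 3 SD above library mean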
ANO1 block: mouse TMEM16A channel inhibition, primary screen; Q8BHY3; HEK293 TMEM16A/YFP iodide influx fluorescence, ionomycin; normalized B-score (activity score, 25-100; higher = stronger inhibition) at 10 µM; hit rate 1.2% among 310,000;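 active means ratio plate-corrected score three or more library SD toward inhibition, starting fluorescence score within five deviations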;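 further: score derived from kinetic fluorescence span divided by baseline fluorescence per well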
TMEM16A act: activates or potentiates the mouse TMEM16A chloride channel | hit rate 0.3% among 340,000 | Q8BHY3 | B-score at 10 µM | HEK293 TMEM16A/YFP-H148Q/I152L, iodide quench fluorescence; hits give low values;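 active means fluorescence-ratio B-score plate-corrected deviation score at least 3 library SD below zero, with starting fluorescence score within 5 deviations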;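 further: channel opened by trigger with iodide after compound preincubation; score built on the fluorescence ratio of max minus min over baseline; more negative score means more quench and so TMEM16A activation or potentiation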
CHT activ conf: confirmation of human choline transporter (CHT) activators. shares compounds with CHT allo act. CHT-expressing cells, membrane potential dye fluorescence (FDSS); % of choline EC20–EC90 response window; HEK293 expressing CHT LV-AA mutant; choline added at its EC20. activation, % at 10 µM. hit rate 91% among 2,500;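 active means primary screen active, with duplicate mean activation above negative control mean plus 3 SD, cut at about 11% in these data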
HEK293 MP dye: activity in parental HEK293 cells lacking CHT. shares compounds with CHT allo act. membrane potential dye fluorescence (FDSS); measured after EC20 choline addition. ratio readout change at 10 µM, hits read low. hit rate 62% among 2,500. AID 623908;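 active means duplicate-averaged ratio beyond 3 SD from buffer wells, up or down, though filed actives are nearly all decreases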
Hits are given with their value; 0 = inactive; - = no result given.

SMILES	CHT block	CHT allo act	ANO1 block	TMEM16A act	CHT activ conf	HEK293 MP dye
CCn1cc(C(=O)NCCCN(C)C)c(=O)c2cc(F)c(N3CCN(C)CC3)cc21	0	0	0	0	30	0
CC1(C)CC(C(CCN(Cc2ccccc2)C(=O)c2ccco2)c2ccc(F)cc2)CCO1 (configuration not stated)	0	9.7	0	0	56	0
Cc1cc(C)nc(SCc2cn3c(C)cccc3n2)n1	0	6.8	0	0	44	-53
Cc1cccc(OCC(=O)Nc2ccccc2N2CCN(C)CC2)c1	0	11	0	0	36	0
FC(F)Oc1ccc(/C=N/n2c(Cc3ccc(Br)cc3)n[nH]c2=S)cc1	0	0	0	0	-	-
Cn1c(-c2cccs2)[n+](C)c2ccccc21	0	9.79	0	0	61.8	-56
CCCCC[n+]1ccn(-c2nc3ccccc3nc2[N-]S(=O)(=O)c2ccccc2)c1	0	0	0	0	-	-
CCC(=O)Nc1ccc(OCc2nc3ccccc3s2)cc1	0	0	0	0	-	-
COc1cccc(C2CC(=O)Nc3cc(OC)c(OC)cc32)c1 (configuration not stated)	0	0	0	0	-	-
O=C1N(c2ccccc2C(F)(F)F)OC1(Cc1ccccc1)c1ccccc1 (configuration not stated)	-	-	-	0	-	-
CCN(CC)c1ccc(-c2nc3cnccc3n2C)cc1	0	10.3	0	0	32.5	-49.1
O=C(O)c1cc(-c2ccc(N3CCOCC3)cc2)nn1-c1ccc(F)cc1	0	0	0	0	-	-
O=C(NC(Cc1ccccc1)C(=O)O)/C(=C/c1cccc(Br)c1)NC(=O)c1ccco1 (configuration not stated)	0	0	0	0	-	-
CCOc1ccc(C(C)=O)cc1CSC(=N)N	0	0	0	0	13	-45
CCCc1cc(=O)oc2c(C)c(OCC(=O)NCCCn3ccnc3)ccc12	0	0	0	0	44	-44
COc1ccc(C(=O)Cn2nc(CNc3ccc(Br)cc3)[n+]3c2CCCCC3)cc1	0	0	0	0	-	-
COc1ccc([N+](=O)[O-])cc1C(=O)NC1CCN(Cc2ccccc2)CC1	0	6.9	0	0	46	-43
CCn1cc(S(=O)(=O)c2ccc(C)cc2)c(=O)c2cc(F)c(N3CCN(C)CC3)cc21	0	0	0	0	49	-49
Cc1cccc(OCCSc2nc3ncnc(N)c3[nH]2)c1	0	0	0	0	-	-
Cc1nc(Nc2ccccc2)sc1C(=O)c1ccccc1	0	0	0	0	-	-
Cn1c(-c2ccncc2)nc2ccccc21	0	0	0	0	-	-
CCOc1ccc(NC(=O)c2ccc(NC(=O)c3cn4c5c(c(N6CCN(C)CC6)c(F)cc5c3=O)OCC4C)cc2)cc1 (configuration not stated)	0	0	0	0	-	-
COc1ccc(CCNC(=O)c2cc(S(=O)(=O)N3CCCC3)cn2C)cc1OC	0	0	0	0	-	-
C=CCNC(=O)c1ccc2c3n(nc2c1)-c1ccc(Cl)cc1CO3	0	6.5	0	0	15	-20
N#Cc1cc(Sc2ccccn2)c([N+](=O)[O-])cc1C#N	0	0	0	0	46.0	-41.3
SMILES	CHT block	CHT allo act	ANO1 block	TMEM16A act	CHT activ conf	HEK293 MP dye
O=C(O)c1cnn(-c2nc(-c3cccc(F)c3)cs2)c1C(F)(F)F	0	0	0	0	-	-
Cc1cc(C[n+]2ncsc2N)c2ncccc2c1	0	0	0	0	73.2	-23.4
CN(C)c1cccc(C(=O)NCc2ccc(Cl)cc2)c1	0	0	0	0	-	-
CCOC(=O)c1cn(CC2CC2)c2cc(F)c(F)cc2c1=O	0	8.2	0	0	59	-67
CCCCNC(=O)N1CCN(c2ccnc3cc(Cl)ccc23)CC1	0	0	0	0	57.9	-61.5
Cc1ccc(-n2c(C)nn(CC3CC3)c2=O)cc1	0	0	0	0	-	-
Cc1cc(C[n+]2cc(Br)ccc2N)c2ncccc2c1	0	8.47	0	0	49.3	-43.9
CCOc1cccc(OCCCCN2CCOCC2)c1	0	0	0	0	-	-
Cc1cc(OC(C)C(=O)NCCCN2CCOCC2)c2c(C)c(C)c(=O)oc2c1 (configuration not stated)	0	6.4	0	0	62	-48
O=C(CCCc1ccccc1)Nc1ccnn1C1CCN(Cc2ccccc2)CC1	0	0	0	0	-	-
CCn1c(=O)c2sccc2n(Cc2cc(C(=O)OC)ccc2OC)c1=O	0	0	0	0	36	0
COc1ccccc1NC(=O)CN(Cc1ccco1)C(=O)c1ccc(N2CCCC2=O)cc1	-	-	-	0	-	-
CC(C)c1ccc(N(CC(=O)NCCc2ccccc2)C(=O)c2csnn2)cc1	0	0	0	0	-	-
Cc1ccc(S(=O)(=O)CC(O)COc2ccc(F)cc2Cl)c(C)c1 (configuration not stated)	0	0	0	0	-	-
O=C1N(Cc2cccc(Cl)c2)C[C@@H]2C[C@@H](c3cccn3-c3ccccn3)N3CCC[C@@]123	0	7.07	0	0	53.4	0
CCOc1ccc(N2CC(C(=O)Nc3cc(C)on3)CC2=O)cc1 (configuration not stated)	0	0	0	0	-	-
Cc1cc(=O)n2nc(-c3ccccc3)sc2c1C#N	0	6.4	0	0	29	-27
COc1ccc(C)cc1S(=O)(=O)NC(C)C(=O)NC1CC1 (configuration not stated)	0	0	0	0	-	-
CN(C)c1ccnc(Nc2ccccc2)c1C#N	0	6.3	0	0	52	-35
COc1ccc2c(c1OC)C(=O)N1N=C(c3ccc(O)cc3)CC21 (configuration not stated)	0	0	0	0	-	-
CCc1ccccc1N(CC(=O)N1CCCCCC1)S(C)(=O)=O	0	0	0	0	-	-
O=c1cc(NC2CCCCC2)[nH]c(=O)[nH]1	0	0	0	0	-	-
Cc1csc(NC(=O)c2ccc(=O)[nH]c2)n1	0	0	0	0	-	-
CCCCc1ccc(NC(=S)N2CCN(C(=O)c3ccco3)CC2)cc1	0	0	0	0	-	-
O=C(Nc1ccccc1)Nc1cccc(C(F)(F)F)c1	0	0	0	0	-	-
CCCn1c(NCc2ccc3c(c2)OCO3)nc2ccccc21	0	0	0	0	20.1	-24.5
Cc1ccc(-c2nn(C)c(=O)c3ccccc23)cc1CN1CCCCC1	0	8.7	0	0	27	-52
